Bioassay records (PubChem)
Hits are enriched below; roughly 3.3% of the tested compounds scored in any of these assays.
TbPYK inhibitor – T. brucei pyruvate kinase inhibition; Q57TT1; TbPYK enzyme, Kinase-Glo Plus ATP luminescence, 45 min; Potency, µM (series often up to 76.8 µM), without a hit: at the highest dose activity, negative = inhibition, most hits filed as inhibitors; 410,000 compounds, 0.12% hits; AID 624173; note: % is set by controls: 0 for no effect and ±100 for the full control effect; nearly all actives have a fitted effect of over 50% in size
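ADP (130 uM final) triggers the TbPYK reaction after compound addition; incubation is 45 min at room temperature. Kinase-Glo Plus is then added and luminescence imaged. Normalized data are fitted to concentration-effect curves.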
AmpC inh detg – inhibitors of E. coli AmpC beta-lactamase with detergent; P00811; 370,000 compounds, 0.041% hits; Potency, µM (doses to about 114 µM), without a hit: at the top dose activity change, negative = inhibition, actives largely listed as inhibitors; AmpC hydrolysis of nitrocefin, absorbance 480 nm, 0.01% Triton;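 note: 0% = no-compound wells and -100% = no-enzyme wells; nearly all actives have a fitted effect of over 25% in size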
Target sequence (P00811 whole entry, looked up): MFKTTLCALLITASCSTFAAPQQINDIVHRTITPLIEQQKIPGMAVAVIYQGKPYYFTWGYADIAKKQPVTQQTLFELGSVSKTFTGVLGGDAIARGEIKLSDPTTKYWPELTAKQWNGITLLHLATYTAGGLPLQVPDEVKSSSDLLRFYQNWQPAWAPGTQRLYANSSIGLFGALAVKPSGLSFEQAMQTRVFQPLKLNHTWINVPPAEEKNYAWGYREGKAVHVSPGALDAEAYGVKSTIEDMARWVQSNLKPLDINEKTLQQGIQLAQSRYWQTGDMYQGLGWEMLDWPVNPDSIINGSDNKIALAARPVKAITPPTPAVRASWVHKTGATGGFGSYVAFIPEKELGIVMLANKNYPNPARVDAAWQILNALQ
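AmpC (5.3 nM in the dispensed reagent) in 20 mM phosphate pH 7.0 with 0.01% (detergent screen) or 0.0001% Triton X-100 was preincubated with compounds for 15 min at room temperature. Nitrocefin was then added from an 800 uM solution, and hydrolysis was followed at 480 nm.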
AmpC inh no detg – inhibitors of E. coli AmpC beta-lactamase without detergent; Potency, µM (series often up to 57.1 µM), for the others: top-dose activity change, negative = inhibition, actives largely listed as inhibitors; AmpC nitrocefin hydrolysis, absorbance 480 nm, 0.0001% Triton; 330,000 compounds, 0.52% hits; P00811; AID 485341;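 note: plate controls were no compound for no effect and no enzyme for full effect; nearly all actives have a fitted effect of over 20% in size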
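AmpC (5.3 nM in the dispensed reagent) in 20 mM phosphate pH 7.0 with 0.01% (detergent screen) or 0.0001% Triton X-100 was preincubated with compounds for 15 min at room temperature. Nitrocefin was then added from an 800 uM solution, and hydrolysis was followed at 480 nm.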
Sm TGR block – blocks Schistosoma mansoni thioredoxin glutathione reductase | purified TGR, DTNB reduction, TNB absorbance 405 nm | Potency, µM (series often up to 114 µM), inactives show top-dose activity change, negative = inhibition, usual class: inhibitors | 360,000 compounds, 3% hits | Q962Y6; note: % is set by controls: 0 for no effect and ±100 for the full control effect; nearly all actives have a fitted effect of over 60% in size
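First, TGR (20 nM dispensed) and NADPH were mixed with compound. Second, a 15 min room-temperature incubation followed. Third, further NADPH and then DTNB were added to start the reaction. Finally, TNB absorbance was monitored kinetically.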
SARS PLpro yeast – SARS-CoV PLP inhibition in yeast | 330,000 compounds, 0.19% hits | Potency, µM (series often up to 32.9 µM), for the others: at the highest dose activity, positive = growth rescue, hits mostly activators | AID 485353 | S. cerevisiae expressing SARS-CoV PLpro, growth rescue; calls by dose curve; note: 0% is about no effect; nearly all actives have a fitted effect of over 55% in size
RE007 growth inh – less growth of the S. pombe RE007 Vpr strain; S. pombe RE007 Vpr strain, BacTiter-Glo ATP luminescence, 24 h; Potency, µM (highest dose often 92.2 µM), for the others: at the highest dose activity change, negative = less growth, hits mostly inhibitors; 360,000 compounds, 0.21% hits; active = well fitted falling curve with a large enough effect; inconclusive = small, poorly fitted or top-dose-only effect; inactive = no such curve, though single readings can be large or run the other way; note: % is set by controls: 0 for no effect and ±100 for the full control effect; nearly all actives have a fitted effect of over 50% in size
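Fission yeast RE007 carrying one integrated HIV-1 vpr copy, seeded at OD 0.01 in PMG+AL medium with 23 nL pinned compound. Grown 24 h at 30 degrees; viability read by BacTiter-Glo luminescence after 5 min.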
Numbers without * were called inactive; ? = inconclusive; . = not tested or not shown; [ ] = remark or other dose. Unless noted, calls come from the whole dose curve; as a rule, active = well fitted curve in the direction sought with a large enough effect; inconclusive = small, poorly fitted or top-dose-only effect, or another doubt; inactive = no such curve, though single readings can be large; an effect the other way counts as inactive or inconclusive. Potency is the fitted concentration of half-maximal effect.

SMILES | TbPYK inhibitor | AmpC inh detg | AmpC inh no detg | Sm TGR block | SARS PLpro yeast | RE007 growth inh
CCOc1ccc(NC(=O)c2oc3ccccc3c2NC(=O)Cc2cccc(C)c2)cc1 | -12% | 12% | . | -8% | . | .
CCCOC1CCCN(C(=O)CCCn2nnnc2CN2CCOCC2)C1 (stereo not given) | -5% | -5% | 14% | -17% | 3% | -10%
COc1ccc(/C=N\NC(=O)c2cc(O)c(O)c(O)c2)cc1COc1ccc(C(=O)OCC(C)C)cc1 | 2% | 3% | 10µM* | -34% | 5% | .
COC(=O)c1c(-c2ccc(Cl)cc2)noc1N1CCN(c2ccc(F)cc2)CC1 | -5% | 17% | . | 3% | . | .
Oc1c(C(c2ccccc2)N2CCN(c3cccc(Cl)c3)CC2)sc2nc(-c3ccco3)nn12 (stereo not given) | -3% | -2% | . | -1% | . | .
CCC(=O)NC(=S)Nc1ccc(N2CCOCC2)cc1 | -4% | 1% | -9% | 0% | -1% | 0%
CCOc1ccc(CNC(=O)C2Cc3ccccc3N2C(=O)CC)cc1 (stereo not given) | -5% | 26% | . | 4% | . | .
Cc1cc(C)cc(N2C(=O)C=CC2=O)c1 | 13µM* | . | . | . | . | 3.2µM*
CC(C)OC(=O)c1cn(-c2ccccc2)nc1-c1ccco1 | ? | 1% | -20% | 5µM* | -7% | 45%
O=C(O)/C=C/C(=O)Nc1ccc(Cl)cc1C(=O)c1ccccc1 | -8% | -8% | -25% | 22µM* | -2% | -25%
CCOC(=O)c1ccccc1NC(=O)CSc1cn(CC(=O)N2CCOCC2)c2ccccc12 | 4% | -7% | . | -10% | . | .
O=C(Nc1ccccc1CC[N+](=O)[O-])N1CCN(c2ccccc2)CC1 | -9% | 12% | 7% | 2.2µM* | 0% | -3%
COc1cccc(-c2c(NC(=O)c3ccco3)n(-c3ccc(C)cc3)nc(C)c2=O)c1 | -6% | ? | -2% | 79µM* | 5% | 12%
C=CC(=O)N=c1sc2ccccc2n1-c1ccccc1 | -2% | 5% | -12% | 40µM* | -12% | -29%
COc1ccccc1COCC(O)CNCC1(N2CCCCC2)CCCCC1 (stereo not given) | -10% | 0% | 0.14µM* | -5% | -3% | -1%
N#Cc1ccc(-c2ccc(C3Nc4ccccc4C(=O)N3O)o2)cc1 (stereo not given) | -18% | 8% | -27% | 5µM* | 2% | .
COc1cc(OC)cc(-c2n[nH]c(=S)n2-c2ccc3c(c2)OCCO3)c1 | 2.5µM* | -1% | -12% | . | 0% | 1%
Cc1ccc(C2=NOC(=O)/C2=C\C=C\c2ccccc2)cc1 | -11% | -12% | 32µM* | ? | -6% | 35%
Oc1cc2c(cc1O)[C@H]1c3ccccc3CN[C@@H]1CC2 | . | -3% | -18% | 8.9µM* | 4% | .
O=C(O)C1=C[C@@H](c2ccc(Br)cc2)C[C@@H](OCc2ccc(CO)cc2)O1 | -2% | -2% | -18% | 40µM* | -1% | 7%
CC1CCCN(S(=O)(=O)c2cc(C(=O)NCc3ccccc3Cl)n(C)c2)C1 (stereo not given) | 1% | 0% | . | 5% | . | .
COc1ccc(C)cc1NS(=O)(=O)c1ccc2c(c1)[C@H]1C=CC[C@H]1[C@@H](c1cccc(Cl)c1)N2 | -6% | 4% | . | ? | . | .
CN(Cc1ccccn1)C(=O)CC1C(=O)NCCN1Cc1cccc(Oc2ccccc2)c1 (stereo not given) | -2% | -5% | 121% | 50µM* | 0% | 25%
CC(=NCc1ccccc1)c1ccc(O)cc1O | 7% | . | . | . | . | -7%
O=c1c(Br)ccc(Br)cc1Br | -16% | . | . | . | . | 2.2µM*
SMILES | TbPYK inhibitor | AmpC inh detg | AmpC inh no detg | Sm TGR block | SARS PLpro yeast | RE007 growth inh
Cc1ccc(SCc2[nH]nc3c2C2(CCSCC2)C(C#N)=C(N)O3)cc1 | -4% | -4% | 28µM* | -9% | 0% | -2%
CCOC(=O)c1cc(-c2ccc(OC)cc2)n(CCC(=O)NCCc2ccccc2)c1C | 9% | 12% | . | 4% | . | .
CN(C)c1ccc(CC2C(=O)Nc3ccccc32)cc1 (stereo not given) | -18% | 0% | -16% | 14µM* | 1% | -12%
COC(=O)c1ccc2c(c1O)C(=O)c1ccccc1C2=O | 2% | 2% | 0% | -13% | -12% | 4.5µM*
CC(=O)c1ccc(N2CCN(c3ncnc4onc(C)c34)CC2)cc1 | -1% | 22% | . | 4% | . | .
COc1ccc(-c2nc(CS(=O)CC(=O)NC(C)CCc3ccccc3)c(C)o2)cc1OC (stereo not given) | 1% | -6% | 145% | 32µM* | -3% | 2%
O=C(Cn1c(=O)oc2cc(S(=O)(=O)N3CCCC3)ccc21)NC1CCCc2ccccc21 (stereo not given) | 4% | ? | 10µM* | -1% | 3% | -11%
Cc1cccc(NCc2n[nH]c(=S)n2-c2ccccc2)c1 | ? | 4% | -13% | -4%[57.1 µM] | 1% | -17%
COc1ccc(CCNC(=O)CCCn2c(=O)c3ccccc3n(CC(=O)Nc3ccc(C)cc3Cl)c2=O)cc1OC | -4% | 11% | . | 5% | . | .
C=C1NC(=O)c2cc(CN(C)c3ccc(C(=O)N[C@@H](CCC(=O)O)C(=O)O)s3)ccc2N1 | 9% | . | . | . | . | .
OCc1cc([C@@H](O)CNCCCCCCOCCCCc2ccccc2)ccc1O | 0% | . | . | . | . | .
O=C1CC(Sc2ccc(Cl)cc2)C(=O)N1Cc1ccncc1 (stereo not given) | 1% | -3% | -7% | 7.1µM* | 1% | -14%
Cc1cc(C)cc(NC(=O)CCS(=O)(=O)c2cccc3nsnc23)c1 | -3% | -5% | . | -8% | . | .
COc1ccc(-n2c(Cc3cccn3C)nnc2SCC(=O)Nc2ccccc2)cc1 | -4% | -9% | ? | ? | -1% | -6%
O=C(/C=C/c1ccccc1)Nc1nc2n(n1)C(c1ccc(F)cc1)C=C(c1ccccc1)N2 (stereo not given) | -21% | 1% | . | -12% | . | .
COc1ccc(C2=CC3=C(Br)C(=O)C(C)(OC(=O)c4ccc(Cl)nc4)C(=O)C3=CO2)cc1 (stereo not given) | -6% | 0% | -48% | 10µM* | 0% | -20%
Cc1cc2n(n1)CCCN2C(=O)Nc1ccccc1C(F)(F)F | 1% | 14% | . | -1% | . | .
